According to PubChem BioAssay:
Active and inactive are the calls of the source.

Assays:
[1] = test system: PRMT1 (protein arginine N-methyltransferase 1); assay: small molecules binding arginine methyltransferase PRMT1 – biochemical, small-molecule microarray, 635 nm fluorescence, primary screen (AID 1088); settings: higher = more signal;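 note: binding of Prmt1 protein to compounds spotted on small-molecule microarray slides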
[2] = growth effects on S. cerevisiae YJM789 – YJM789 clinical isolate, OD600, 24 h, basal, primary screen (AID 1089); settings: higher = more signal, called active from +8 up or from −8 down;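 note: growth of clinical yeast isolate S. cerevisiae YJM 789 seeded 1000 cells per well; test concentration not given here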
[3] = S. pombe growth modifiers, basal conditions – strain 972, OD600, 24 h, no modulator, primary screen (AID 1090);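 note: basal condition with compound alone and no growth modifier present; test concentration not given here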; settings: S. pombe 972 growth, higher = more signal, called active from +8 up or from −8 down
[4] = budding yeast growth modifiers under rapamycin – strain BY4716, OD600, 96 h, primary screen (AID 1091); note: test concentration not given here; settings: S. cerevisiae BY4716 + rapamycin, higher = more signal, called active from +8 up or from −8 down
[5] = molecular target: Torsin-1A-interacting protein 2 (Homo sapiens) (UniProt Q8NFQ8); assay: small molecules binding lysate-expressed LULL1 – cell lysate, human LULL1 lysate, 635/667 nm fluorescence, primary screen (AID 1092); settings: small-molecule microarray, hLULL1 lysate binding, 635 nm fluorescence; higher = more signal;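 note: probe is lysate of COS7 cells overexpressing human LULL1; score merges per-feature 667 nm fluorescence with signal-to-noise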
[6] = optical density change of DRC41 E. coli – strain DRC41, OD650, 24 h, E. coli filamentation project, primary screen (AID 1093);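 note: MC1000 strain lacking acrAB efflux and sulA so SOS filamentation is blocked; test concentration not given here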; settings: E. coli DRC41 growth, higher = more signal, called active from +8 up or from −8 down
[7] = probe aLefty2 binding to arrayed compounds – biochemical, biotinylated probe, 635/667 nm fluorescence, primary screen (AID 1094); settings: small-molecule microarray, higher = more signal;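 note: score merges spot fluorescence near 667 nm with spot signal-to-noise ratio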
[8] = test system: Noggin (protein binding on small-molecule microarray); assay: small molecules binding Noggin protein – biochemical, 635/667 nm fluorescence, primary screen (AID 1095); settings: 635 nm fluorescence, higher = more signal;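 note: score merges 667 nm feature fluorescence with signal to noise over triplicate slides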
[9] = molecular target: Neurogenic locus notch homolog protein 3 (Homo sapiens) (UniProt Q9UM47); assay: small molecules binding NOTCH3 protein – biochemical, 635/667 nm fluorescence, primary screen (AID 1096); settings: small-molecule microarray, 635 nm fluorescence, higher = more signal
[10] = probe aEGFR binding to arrayed compounds – biochemical, biotinylated probe, 635/667 nm fluorescence, primary screen (AID 1097); settings: small-molecule microarray, higher = more signal;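 note: probe is a biotinylated anti-EGFR antibody binding compounds printed on slides; score combines fluorescence near 667 nm and signal to noise of each spot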
[11] = test system: Plasmodium falciparum Sir2 (PF13_0152, Sir2A); assay: Plasmodium falciparum Sir2A binding compounds – biochemical, small-molecule microarray, 635 nm fluorescence, primary screen (AID 1098); settings: fluorescence 635 nm, higher = more signal;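 note: score merges spot fluorescence intensity with its signal-to-noise ratio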
[12] = probe aDKK1 binding to arrayed compounds – biochemical, biotinylated probe, 635/667 nm fluorescence, primary screen (AID 1099); settings: small-molecule microarray, higher = more signal;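 note: score merges 667nm spot fluorescence with signal to noise across triplicate slides; reference of the scale not given here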
[13] = probe aCHRDL2 binding to arrayed compounds – biochemical, biotinylated probe, 635/667 nm fluorescence, primary screen (AID 1100); settings: small-molecule microarray, higher = more signal
[14] = change in splice reporter luminescence, either direction, cell-based, HEK293, spliceosome inhibition project, primary screen (AID 1101); settings: HEK293 splicing luciferase reporter, 24 h, higher = more signal, called active from +8 up or from −8 down;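 note: HEK293 cells carrying a splicing-competent luciferase reporter gene; test concentration not given here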
[15] = molecular target: Fibroblast growth factor 10 (Homo sapiens) (UniProt O15520); assay: compounds binding fibroblast growth factor 10 – biochemical, small-molecule microarray, 635 nm fluorescence, primary screen (AID 1102); settings: FGF10 binding, fluorescence 635 nm, higher = more signal
[16] = test system: glycogen synthase kinase-3 (GSK3A per assay name; protocol says GSK3B); assay: compounds binding glycogen synthase kinase-3 – biochemical, small-molecule microarray, 635 nm fluorescence, GSK3A, primary screen (AID 1103); settings: fluorescence 635 nm, higher = more signal; note: the record names both GSK3A and GSK3B
[17] = molecular target: Epidermal growth factor receptor (Homo sapiens) (UniProt P00533); assay: compounds binding epidermal growth factor receptor – biochemical, small-molecule microarray, 635 nm fluorescence, primary screen (AID 1104); settings: EGFR binding, higher = more signal;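 note: score merges 667 nm emission intensity with spot signal to noise over triplicate slides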
[18] = molecular target: Follistatin-related protein 3 (Homo sapiens) (UniProt O95633); assay: compounds binding follistatin-related protein 3 – biochemical, small-molecule microarray, 635 nm fluorescence, primary screen (AID 1105); settings: FSTL3 binding, higher = more signal;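 note: score merges emission near 667 nm and signal to noise per printed spot across three slides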
[19] = molecular target: Dickkopf-related protein 1 (Homo sapiens) (UniProt O94907); assay: small molecules binding DKK1 protein – biochemical, small-molecule microarray, 635 nm fluorescence scan, primary screen (AID 1106); settings: higher = more signal;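 note: score merges emission near 667 nm with signal to noise over three replicate slides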
[20] = test system: Inhibin beta A chain (activin A); assay: small molecules binding activin A – biochemical, small-molecule microarray, 635 nm fluorescence scan, primary screen (AID 1107); settings: INHBA, higher = more signal;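 note: mouse activin A protein probed at 4.33 µg/mL on printed slides; score merges bound-protein fluorescence near 667 nm with spot signal-to-noise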

Chain of Follistatin-related protein 3 (Homo sapiens) (O95633 whole entry, looked up): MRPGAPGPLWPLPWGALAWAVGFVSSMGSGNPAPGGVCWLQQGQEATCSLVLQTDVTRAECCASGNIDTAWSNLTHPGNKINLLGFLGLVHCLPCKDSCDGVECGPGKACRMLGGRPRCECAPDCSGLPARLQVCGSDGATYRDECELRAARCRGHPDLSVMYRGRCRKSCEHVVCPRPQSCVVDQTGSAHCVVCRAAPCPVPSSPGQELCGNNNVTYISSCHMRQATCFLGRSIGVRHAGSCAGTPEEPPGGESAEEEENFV
Chain of Dickkopf-related protein 1 (Homo sapiens) (O94907 whole entry, looked up): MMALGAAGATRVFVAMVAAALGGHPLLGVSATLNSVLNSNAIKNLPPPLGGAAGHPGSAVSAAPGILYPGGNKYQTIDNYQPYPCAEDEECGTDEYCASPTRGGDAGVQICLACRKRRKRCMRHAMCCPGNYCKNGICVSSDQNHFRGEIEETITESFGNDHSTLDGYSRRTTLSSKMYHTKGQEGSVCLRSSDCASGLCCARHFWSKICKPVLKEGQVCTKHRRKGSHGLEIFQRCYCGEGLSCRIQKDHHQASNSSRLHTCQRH
Chain of Fibroblast growth factor 10 (Homo sapiens) (O15520 whole entry, looked up): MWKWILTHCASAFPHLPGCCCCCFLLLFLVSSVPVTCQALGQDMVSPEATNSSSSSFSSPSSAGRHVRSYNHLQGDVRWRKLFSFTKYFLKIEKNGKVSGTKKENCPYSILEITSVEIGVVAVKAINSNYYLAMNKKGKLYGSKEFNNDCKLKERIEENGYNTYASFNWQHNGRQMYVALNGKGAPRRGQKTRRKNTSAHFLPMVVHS
Chain of Epidermal growth factor receptor (Homo sapiens) (P00533 whole entry, looked up): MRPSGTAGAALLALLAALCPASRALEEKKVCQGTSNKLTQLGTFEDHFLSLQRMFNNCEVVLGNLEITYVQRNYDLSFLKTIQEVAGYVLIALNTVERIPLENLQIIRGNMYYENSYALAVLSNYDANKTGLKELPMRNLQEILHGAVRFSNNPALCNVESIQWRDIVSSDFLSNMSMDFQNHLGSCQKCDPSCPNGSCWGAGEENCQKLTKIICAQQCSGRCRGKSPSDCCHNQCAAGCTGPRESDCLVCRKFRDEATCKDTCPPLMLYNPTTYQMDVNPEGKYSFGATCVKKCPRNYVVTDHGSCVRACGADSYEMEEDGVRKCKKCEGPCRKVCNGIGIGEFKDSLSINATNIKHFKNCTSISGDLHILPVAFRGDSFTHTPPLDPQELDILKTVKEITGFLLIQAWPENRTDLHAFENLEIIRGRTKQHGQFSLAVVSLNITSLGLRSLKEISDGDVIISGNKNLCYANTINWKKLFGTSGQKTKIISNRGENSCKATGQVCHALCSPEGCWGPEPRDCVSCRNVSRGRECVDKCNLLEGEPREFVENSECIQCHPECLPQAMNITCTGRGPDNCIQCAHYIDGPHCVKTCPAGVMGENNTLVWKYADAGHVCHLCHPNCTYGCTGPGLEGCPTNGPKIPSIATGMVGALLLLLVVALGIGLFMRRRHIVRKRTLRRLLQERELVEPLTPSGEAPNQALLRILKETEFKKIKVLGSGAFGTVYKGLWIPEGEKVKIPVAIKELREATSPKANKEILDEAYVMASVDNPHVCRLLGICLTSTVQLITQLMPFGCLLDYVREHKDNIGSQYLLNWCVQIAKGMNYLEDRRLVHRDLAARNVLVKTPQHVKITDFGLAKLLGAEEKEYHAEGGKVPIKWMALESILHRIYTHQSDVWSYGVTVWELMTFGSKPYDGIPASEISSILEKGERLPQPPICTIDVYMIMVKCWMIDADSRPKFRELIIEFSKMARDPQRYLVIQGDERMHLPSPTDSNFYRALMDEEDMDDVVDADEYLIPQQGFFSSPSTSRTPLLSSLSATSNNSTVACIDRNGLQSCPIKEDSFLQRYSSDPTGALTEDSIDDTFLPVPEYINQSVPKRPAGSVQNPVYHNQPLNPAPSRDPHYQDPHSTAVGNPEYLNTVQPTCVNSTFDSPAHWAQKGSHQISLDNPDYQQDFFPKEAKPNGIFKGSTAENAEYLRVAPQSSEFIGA
Chain of Torsin-1A-interacting protein 2 (Homo sapiens) (Q8NFQ8 whole entry, looked up): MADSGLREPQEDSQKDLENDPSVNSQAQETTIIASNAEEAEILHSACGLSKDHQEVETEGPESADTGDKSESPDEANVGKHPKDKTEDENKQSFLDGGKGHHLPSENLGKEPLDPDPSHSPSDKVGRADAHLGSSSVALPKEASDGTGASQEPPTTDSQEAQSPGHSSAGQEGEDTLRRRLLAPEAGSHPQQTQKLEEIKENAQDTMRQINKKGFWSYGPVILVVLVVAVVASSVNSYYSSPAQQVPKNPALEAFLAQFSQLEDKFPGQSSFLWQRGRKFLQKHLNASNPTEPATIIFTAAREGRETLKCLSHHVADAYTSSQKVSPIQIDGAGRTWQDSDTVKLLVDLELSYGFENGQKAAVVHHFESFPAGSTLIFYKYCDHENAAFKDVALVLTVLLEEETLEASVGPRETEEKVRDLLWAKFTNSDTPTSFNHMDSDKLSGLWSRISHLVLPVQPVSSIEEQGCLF
Chain of Neurogenic locus notch homolog protein 3 (Homo sapiens) (Q9UM47 whole entry, looked up): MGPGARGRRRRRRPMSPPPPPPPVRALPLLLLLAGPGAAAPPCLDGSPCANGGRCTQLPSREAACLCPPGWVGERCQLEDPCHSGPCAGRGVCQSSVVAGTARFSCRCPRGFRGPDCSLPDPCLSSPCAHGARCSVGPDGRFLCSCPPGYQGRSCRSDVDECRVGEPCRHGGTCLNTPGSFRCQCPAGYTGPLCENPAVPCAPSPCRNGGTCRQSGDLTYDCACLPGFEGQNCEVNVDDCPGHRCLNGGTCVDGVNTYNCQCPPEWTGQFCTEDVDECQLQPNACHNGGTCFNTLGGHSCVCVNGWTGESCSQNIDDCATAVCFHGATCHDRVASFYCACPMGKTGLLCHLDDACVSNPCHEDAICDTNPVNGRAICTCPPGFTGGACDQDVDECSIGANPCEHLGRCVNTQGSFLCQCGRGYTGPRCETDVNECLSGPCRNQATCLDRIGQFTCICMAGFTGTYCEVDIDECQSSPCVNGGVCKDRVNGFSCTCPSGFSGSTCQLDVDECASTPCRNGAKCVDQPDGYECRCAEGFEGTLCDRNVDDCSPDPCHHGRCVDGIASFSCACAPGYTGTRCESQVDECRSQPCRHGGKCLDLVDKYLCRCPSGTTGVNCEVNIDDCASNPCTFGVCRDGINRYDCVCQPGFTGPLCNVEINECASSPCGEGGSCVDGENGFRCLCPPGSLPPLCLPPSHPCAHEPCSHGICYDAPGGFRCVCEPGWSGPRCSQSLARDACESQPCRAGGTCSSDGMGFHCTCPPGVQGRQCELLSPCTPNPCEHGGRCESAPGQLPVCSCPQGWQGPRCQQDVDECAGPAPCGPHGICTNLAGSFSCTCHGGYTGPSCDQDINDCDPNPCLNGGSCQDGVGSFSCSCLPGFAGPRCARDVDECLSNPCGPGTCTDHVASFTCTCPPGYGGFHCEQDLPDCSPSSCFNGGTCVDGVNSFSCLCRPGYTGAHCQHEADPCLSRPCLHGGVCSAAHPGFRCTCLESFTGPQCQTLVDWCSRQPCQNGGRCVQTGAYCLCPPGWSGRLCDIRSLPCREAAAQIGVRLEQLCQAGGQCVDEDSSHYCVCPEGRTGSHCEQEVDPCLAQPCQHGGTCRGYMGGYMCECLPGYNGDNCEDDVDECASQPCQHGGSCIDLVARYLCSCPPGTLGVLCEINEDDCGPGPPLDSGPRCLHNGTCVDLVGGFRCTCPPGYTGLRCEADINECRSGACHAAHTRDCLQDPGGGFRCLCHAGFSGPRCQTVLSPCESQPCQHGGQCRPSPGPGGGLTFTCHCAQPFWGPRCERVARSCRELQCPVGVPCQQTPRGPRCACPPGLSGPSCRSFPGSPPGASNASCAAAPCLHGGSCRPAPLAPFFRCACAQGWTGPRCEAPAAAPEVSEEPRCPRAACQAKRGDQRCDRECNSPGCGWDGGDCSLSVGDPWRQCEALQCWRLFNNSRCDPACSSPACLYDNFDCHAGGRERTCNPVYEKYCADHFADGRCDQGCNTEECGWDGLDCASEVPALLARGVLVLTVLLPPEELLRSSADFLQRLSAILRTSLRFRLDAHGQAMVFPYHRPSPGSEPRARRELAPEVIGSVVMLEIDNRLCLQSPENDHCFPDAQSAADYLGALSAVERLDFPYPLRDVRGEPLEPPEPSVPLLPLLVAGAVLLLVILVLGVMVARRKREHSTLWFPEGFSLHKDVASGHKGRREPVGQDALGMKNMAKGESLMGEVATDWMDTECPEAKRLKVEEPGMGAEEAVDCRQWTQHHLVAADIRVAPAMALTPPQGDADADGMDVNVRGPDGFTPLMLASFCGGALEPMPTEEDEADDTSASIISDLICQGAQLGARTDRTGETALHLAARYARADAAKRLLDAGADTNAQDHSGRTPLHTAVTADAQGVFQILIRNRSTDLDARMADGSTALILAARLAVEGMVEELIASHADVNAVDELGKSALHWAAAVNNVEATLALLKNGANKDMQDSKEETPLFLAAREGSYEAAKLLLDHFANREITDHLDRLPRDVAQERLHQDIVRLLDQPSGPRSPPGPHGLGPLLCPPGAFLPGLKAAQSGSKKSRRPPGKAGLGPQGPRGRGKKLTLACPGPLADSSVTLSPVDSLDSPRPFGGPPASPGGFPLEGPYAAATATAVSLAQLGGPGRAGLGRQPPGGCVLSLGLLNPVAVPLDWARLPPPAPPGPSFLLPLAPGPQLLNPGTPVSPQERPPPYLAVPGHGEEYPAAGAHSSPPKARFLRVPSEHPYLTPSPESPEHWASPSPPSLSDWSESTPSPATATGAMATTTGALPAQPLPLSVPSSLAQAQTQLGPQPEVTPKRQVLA

Row | SMILES | composite z-score [1] | z-score [2] | z-score [3] | z-score [4] | composite z-score [5] | z-score [6] | composite z-score [7] | composite z-score [8] | composite z-score [9] | composite z-score [10] | composite z-score [11] | composite z-score [12] | composite z-score [13] | z-score [14] | composite z-score [15] | composite z-score [16] | composite z-score [17] | composite z-score [18] | composite z-score [19] | composite z-score [20]
1 | COc1ccc([Si](C)(C)[C@H]2[C@H](CC(=O)N3CCC[C@H]3CO)O[C@@]3(C(=O)N(C)c4ccccc43)[C@@H]2C)cc1 | 0.969 | -0.42 (inactive) | -0.134 (inactive) | -0.401 (inactive) | 0.757 | -0.735 (inactive) | -0.0258 | 1.85 | 0.207 | -0.151 | 0.364 | 0.214 | -0.159 | 0.361 (inactive) | 0.105 | -0.102 | 0.335 | 0.705 | 0.588 | 1.48
2 | CC1C2C(CCCO)=CC(C3C(=O)N(C(N)=O)C(=O)C23)N1Cc1cccc(OC(F)(F)F)c1 (stereo not given) | 1.31 | -3.02 (inactive) | -0.198 (inactive) | 0.58 (inactive) | 2.79 | 0.262 (inactive) | -0.139 | 0.487 | 0.628 | -0.0828 | 0.174 | -0.0132 | -0.311 | -0.586 (inactive) | 0.646 | 0.719 | 0.177 | 0.101 | -0.26 | -0.055
3 | COc1ccc([Si](C)(C)[C@H]2[C@H](CC(=O)N(CCO)Cc3ccccc3)O[C@@]3(C(=O)N(Cc4ccc(N5C(=O)c6cccc7cccc5c67)cc4)c4ccccc43)[C@@H]2C)cc1 | 1.48 | 0.614 (inactive) | 0.685 (inactive) | 2.87 (inactive) | 2.15 | 0.222 (inactive) | 0.748 | 1.36 | 1.12 | 0.0059 | 0.899 | 0.0486 | 0.0598 | -1.1 (inactive) | 0.994 | -0.461 | 0.303 | 0.614 | 0.541 | 0.803
4 | COc1ccc([Si](C)(C)[C@@H]2[C@@H](CC(=O)N3Cc4ccccc4C[C@H]3CO)O[C@]3(C(=O)N(Cc4ccc(I)cc4)c4ccccc43)[C@H]2C)cc1 | 1.57 | 0.391 (inactive) | 0.956 (inactive) | 2.07 (inactive) | 0.603 | 2.19 (inactive) | 0.0007 | 1.92 | 1.1 | -0.0982 | 0.458 | -0.128 | -0.357 | -1.36 (inactive) | 1.12 | 0.66 | 1.22 | 1.36 | 1.45 | 1.52
5 | COCCCNC(=O)[C@@]1(Cc2ccccc2I)c2ccccc2C(=O)N(C2CCCCC2)[C@H]1c1ccc(CO)cc1 | 1.51 | -1.83 (inactive) | -0.856 (inactive) | -1.11 (inactive) | 2.97 | 0.0355 (inactive) | -0.106 | 0.556 | 0.337 | -0.0512 | 1.25 | 0.015 | 0.445 | -0.235 (inactive) | 0.973 | 0.681 | -0.0802 | 0.0553 | 0.249 | 0.123
6 | COCCCNC(=O)[C@@]1(CCC(=O)OC(C)(C)C)N=C(c2ccc(OCCCO)cc2)O[C@H]1c1ccccc1 | 1.53 | 0.241 (inactive) | -0.629 (inactive) | 0.0716 (inactive) | 3.51 | 1.25 (inactive) | 0.0296 | 1.56 | 0.275 | 0.0682 | 1.06 | 0.96 | 1.02 | -0.187 (inactive) | 0.638 | -0.505 | -0.266 | 0.297 | -0.538 | 0.701
7 | CC(CO)N1C(=O)[C@@H]2[C@H]3C(=O)OCC=C[C@H]3OC23C=CCN(c2ccc4ccccc4c2)C(=O)[C@@H]13 (stereo not given in full) | -0.534 | -0.112 (inactive) | -0.688 (inactive) | -0.128 (inactive) | -1.16 | -0.594 (inactive) | 0.111 | -1.89 | -1.4 | -0.301 | -0.893 | -0.0682 | 0.725 | 0.445 (inactive) | -0.916 | -1.56 | -1.64 | -1.66 | -1.83 | -1.18
8 | COc1ccc([Si](C)(C)[C@@H]2[C@@H](CC(=O)N(CCO)Cc3ccccc3)O[C@]3(C(=O)N(Cc4cccc(I)c4)c4ccccc43)[C@H]2C)cc1 | 1.46 | -0.0171 (inactive) | 1.27 (inactive) | 3.46 (inactive) | 0.444 | 0.645 (inactive) | 0.0553 | 1.51 | 1.07 | 0.0102 | 0.824 | -0.0248 | 0.337 | -0.847 (inactive) | 1.45 | 0.766 | 0.661 | 1.42 | 1.34 | 0.963
9 | C=CC[C@H](O)c1ccc(O)c2ccccc12 | 1.56 | -7.13 (inactive) | -17.9 (active) | 8.59 (active) | 1.71 | 1.49 (inactive) | 0.0277 | 1.07 | 1.07 | -0.0151 | 0.623 | -0.196 | -0.0155 | -1.26 (inactive) | 1.1 | 1.01 | 1.04 | 1.42 | 1.34 | 1.21
10 | CCOC(=O)C[C@H]1[C@H](OC(=O)c2ccccc2-c2ccccc2)[C@@H](NC(=O)CC(C)C)c2cc(OCCCO)ccc2N1C(=O)c1ccccc1 | 0.768 | -0.959 (inactive) | -0.613 (inactive) | -1.52 (inactive) | 0.583 | 0.482 (inactive) | -0.0859 | 1.3 | 1.09 | -0.159 | 0.461 | -0.28 | -0.56 | -0.739 (inactive) | 0.625 | 0.211 | 0.405 | 1.26 | 0.523 | -0.105
